Source: PubChem BioAssay
Only some compounds are listed: those with a hit (about 11% of all), similar ones and a draw of the others.
BAZ2B block = qHTS Assay for Inhibitors of BAZ2B; Bromodomain adjacent to zinc finger domain protein 2B (Homo sapiens), Q9UIF8; AlphaScreen BAZ2B-H3K14Ac peptide displacement; Potency, µM (titrated, usually from 114 µM), most hits filed as inhibitors; 4.4% of 360,000 active; also: nearly all actives have a fitted effect of over 60% in size
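Protein-peptide AlphaScreen: BAZ2B 50 nM, b-H3K14Ac 50 nM, 1x PBS pH 7.4 + 0.01% Tween-20. Preincubation 30 min RT; cpd 30 min RT (top 110 uM); beads 20 min RT, light-protected.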
JMJD2A Tudor = qHTS Assay for Inhibitors of JMJD2A-Tudor Domain | 4.4% of 390,000 active | AlphaScreen JMJD2A-Tudor / H3K4me3 peptide binding | Lysine-specific demethylase 4A (Homo sapiens), O75164 | AID 504339, 2011 | Potency, µM (series often up to 114 µM), hits mostly inhibitors; also: nearly all actives have a fitted effect of over 50% in size
G9a inh = qHTS Assay for Inhibitors of Histone Lysine Methyltransferase G9a; AID 504332, 2011; Potency, µM (top dose mostly 102 µM), usual class: inhibitors; Histone-lysine N-methyltransferase EHMT2 (Homo sapiens), Q96KQ7; 8.8% of 350,000 active; G9a H3K9 monomethylation, AlphaScreen, 2 h; also: nearly all actives have a fitted effect of over 75% in size
Target sequence (Q96KQ7 913-1193 limits assumed): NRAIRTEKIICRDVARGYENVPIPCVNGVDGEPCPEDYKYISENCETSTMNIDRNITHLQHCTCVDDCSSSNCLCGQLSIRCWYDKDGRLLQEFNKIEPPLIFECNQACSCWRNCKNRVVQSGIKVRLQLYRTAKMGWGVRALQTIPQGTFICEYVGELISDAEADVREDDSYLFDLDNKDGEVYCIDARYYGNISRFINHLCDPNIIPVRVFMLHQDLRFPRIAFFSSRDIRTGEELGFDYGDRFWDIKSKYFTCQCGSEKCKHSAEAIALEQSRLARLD
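Using a bead-based AlphaScreen, monomethylated H3K9 product from 2 h room-temperature reactions (G9a 20 nM, peptide 500 nM, SAM 20 uM) was detected with 0.5 ug/mL rabbit anti-H3K9me1 antibody.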
L3MBTL1 block = qHTS Assay for the Inhibitors of L3MBTL1; Lethal(3)malignant brain tumor-like protein 1 (Homo sapiens), Q9Y468; AID 485360, 2010; AlphaScreen L3MBTL1–H3K9me1 peptide binding; Potency, µM (top dose mostly 57.1 µM), hits mostly inhibitors; 0.66% of 230,000 active; also: nearly all actives have a fitted effect of over 60% in size
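First, the protein-peptide complex forms for 30 min at room temperature (L3MBTL1 50 nM, biotinylated H3K9me1 peptide 75 nM). Next, compounds are pin-transferred and incubated 30 min. Finally, AlphaScreen beads are added and read after 30 min.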
HP1b binding inh = HTS for Inhibitors of HP1-beta Chromodomain Interactions with Methylated Histone Tails; Chromobox protein homolog 1 (Homo sapiens), P83916; AlphaScreen HP1-beta / biotin-H3K9me3 peptide binding; Potency, µM (top dose mostly 114 µM), most hits filed as inhibitors; 0.56% of 390,000 active; AID 540317, 2011; also: nearly all actives have a fitted effect of over 70% in size
Target sequence (P83916 whole entry, looked up): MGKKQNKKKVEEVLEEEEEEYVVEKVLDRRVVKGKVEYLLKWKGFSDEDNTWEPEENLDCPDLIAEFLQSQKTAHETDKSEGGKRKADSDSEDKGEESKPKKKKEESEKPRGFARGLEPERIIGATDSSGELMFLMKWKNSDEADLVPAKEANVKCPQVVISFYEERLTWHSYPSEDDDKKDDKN
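HP1-beta protein (50 nM final) preincubated 30 min at room temperature with biotinylated H3(1-18)K9me3 peptide (50 nM) in PBS pH 7.4, 0.01% Tween-20, then compound added for 30 min. AlphaScreen streptavidin donor/nickel chelate acceptor beads (10 ug/mL final), 30 min dark, luminescence read.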
Each line names hits and unclear results; the compound was inactive in the other large screens. Calls follow the shape of the dose curve; as a rule, active = well fitted inhibition curve with a large enough effect; inconclusive = small, poorly fitted or top-dose-only effect; inactive = no such curve, though single readings can be large or run the other way.

Cc1ccc([N+](=O)[O-])cc1N=Nc1c(-c2ccc([N+](=O)[O-])cc2)[nH]n(C(N)=S)c1=O	BAZ2B block 32µM, JMJD2A Tudor inconclusive, G9a inh inconclusive
Cn1c(SCc2ccc(F)cc2)nc2ccc(C(=O)NCc3ccc(F)cc3)cc21	none (no result: L3MBTL1 block)
CCOc1cccc(OCCCCN2CCCCC2)c1	BAZ2B block inconclusive, JMJD2A Tudor inconclusive, G9a inh 8.91µM, HP1b binding inh inconclusive
COc1ccc(NC2CCCN(C(=O)CCc3ccccc3F)C2)cc1 (stereo unspecified)	JMJD2A Tudor inconclusive, G9a inh 50.1µM (no result: L3MBTL1 block)
COc1ccc(OC)c(C(c2nnnn2C2CCCC2)N2CCN(c3ccccc3)CC2)c1 (stereo unspecified)	BAZ2B block 50µM, JMJD2A Tudor 56µM, G9a inh 32µM
c1ccc(-c2nc(Sc3ncnc4c3cnn4-c3ccccc3)n[nH]2)cc1	G9a inh 32µM (no result: JMJD2A Tudor, HP1b binding inh)
COc1ccc(NC(=O)CSc2sc3c(O)cc(=O)[nH]c3c2C#N)c(OC)c1	BAZ2B block 79µM, JMJD2A Tudor inconclusive, G9a inh 79µM, HP1b binding inh inconclusive (no result: L3MBTL1 block)
O=C(Nc1cccc(C(=O)O)c1)/C(=C\C=C\c1ccccc1)NC(=O)c1ccccc1	G9a inh inconclusive
COc1ccccc1N1CCN(c2ncnc3c2cnn3-c2ccc(C)cc2)CC1	none (no result: L3MBTL1 block)
CCOC(=O)CSc1nc2sc3c(c2c(=O)n1Cc1ccccc1)CCC(C(C)(C)C)C3 (stereo unspecified)	none (no result: L3MBTL1 block)
Cc1ccc(S(=O)(=O)N2CCN(C(=O)COc3ccc(-c4nnco4)cc3)CC2)cc1	none
O=C(NCc1ccccc1Cl)C1CCN(S(=O)(=O)c2ccc3c(c2)CCCN3C(=O)C2CCC2)CC1	none (no result: L3MBTL1 block)
O=C(CCCSc1ccc(Cl)cc1)Nc1ccccc1O	none (no result: L3MBTL1 block)
O=C(CCCCCCCC(=O)c1ccccc1)c1ccccc1	none
COc1ccccc1N1CCN(C2CCCN(S(=O)(=O)c3ccc(C)cc3)C2)CC1 (stereo unspecified)	G9a inh 56.2µM (no result: L3MBTL1 block)
CC(C)n1nc(C(=O)NNC(=O)c2ccc(OC(F)F)cc2)c2ccccc2c1=O	G9a inh 3.2µM
O=C(O)c1ccc(-c2ccc(/C=C3\NC(=O)N(Cc4ccc(Cl)cc4)C3=O)o2)cc1	BAZ2B block inconclusive, G9a inh 50.1µM, L3MBTL1 block inconclusive
CCCc1cc(=O)[nH]c(SCC(=O)c2cc(C)n(C)c2C)n1	G9a inh 50.1µM (no result: L3MBTL1 block)
O=C1NC(=S)S/C1=C/c1ccc(N2CCOCC2)o1	BAZ2B block 20µM, JMJD2A Tudor 39.8µM, G9a inh 4.47µM, L3MBTL1 block 31.6µM, HP1b binding inh 35.5µM
O=C1S/C(=C\c2cccs2)C(=O)N1c1ccc(O)cc1	none (no result: L3MBTL1 block)
Cc1ccc2oc(Nc3nc(-c4ccccc4)cc(=O)[nH]3)nc2c1	BAZ2B block inconclusive, JMJD2A Tudor inconclusive, G9a inh 79µM
C[n+]1ccccc1/C=C/c1ccc(C#N)cc1	BAZ2B block 44.7µM, JMJD2A Tudor 22.4µM, HP1b binding inh inconclusive
Cc1ccc(NC(=O)c2oc3ccccc3c2NC(=O)c2ccc(F)c(F)c2)cc1	none (no result: L3MBTL1 block)
COc1ccc(CC2SC(=Nc3ccc(F)cc3)NC2=O)cc1 (stereo unspecified)	G9a inh 56µM (no result: L3MBTL1 block)
COc1ccc(NC(=O)/C(Cl)=C(/Cl)S(=O)(=O)Cc2ccc(C)cc2)cn1	G9a inh 45µM (no result: L3MBTL1 block)
COc1ccc(Cl)cc1NC(=O)CN(c1cccc(C)c1C)S(C)(=O)=O	none (no result: L3MBTL1 block)
Clc1ccc(-c2noc3ncnc(NCCc4ccccc4)c23)cc1	none (no result: L3MBTL1 block)
Cc1cc(OCC(O)CN2CCN(c3cccc(Cl)c3)CC2)ccc1Cl (stereo unspecified)	JMJD2A Tudor 79µM (no result: L3MBTL1 block)
COc1cc(CN2CCN(Cc3ccccc3C(F)(F)F)CC2)cc(OC)c1OC	BAZ2B block 20µM, JMJD2A Tudor 0.794µM, HP1b binding inh 25.1µM (no result: L3MBTL1 block)
Cc1cc(Cl)ccc1NC(=O)CCC(=O)N/N=C/c1cc([N+](=O)[O-])ccc1O	none
CCC(CC)NC(=O)/C=C/c1ccccc1Cl	JMJD2A Tudor inconclusive, HP1b binding inh inconclusive
